# HT1080 IDH1KD tx – kills HT-1080 cells with IDH1 knockdown | HT-1080 IDH1 knockdown viability, ATP luminescence, 48 h | Potency, µM (top dose mostly 46.1 µM), without a hit: at the highest dose activity, negative = toxicity, most hits filed as cytotoxic | 360,000 tested, 2% active | AID 686971;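 also: potency is read from the fitted curve at half-maximal effect; 0% = DMSO wells and -100% = cell-free medium wells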
#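 Using the IDH1-knockdown HT-1080 line run in the same batch and compound series as the NT line, viability after 48 h at 37 °C was determined by CellTiter-Glo luminescence and expressed as % activity.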
# IL1B secr inh – inflammasome signaling inhibition, IL-1 beta readout; THP-1 LPS/ATP IL-1B secretion, AlphaLISA, 16 h; hits give low values; 360,000 tested, 4.7% active; AID 743279; activity change, % at 57.5 µM; in the data active = activity change below about -50%; inconclusive = mostly about -30% to -49%
#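 Secreted IL-1B measured by AlphaLISA bead assay after 16 h compound exposure of THP-1 cells; compounds (final up to 57.5 uM) added 1 h before LPS (250 ng/mL) and ATP (1.25 mM) stimulation; lower signal means less secretion.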
# ELG1 repair inh – ELG1-dependent DNA repair inhibition; 330,000 tested, 2.3% active; HEK293T ELG1-luciferase reporter, luminescence, 16 h; DNA damage induced by 5-fluorouridine; Potency, µM (top dose mostly 46.1 µM), for inactives: at the top dose activity change, negative = inhibition, usual class: inhibitors; also: potency is read from the fitted curve at half-maximal effect; nearly all actives have a fitted effect of over 55% in size
#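 Overnight (16 hr) co-exposure of 2,000 cells/well to 5-fluorouridine and compound at 37 °C preceded detection. Luciferase was quantified via ONE-Glo luminescence; loss of signal denotes inhibition.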
# HT1080-NT tox – kills 2HG-producing HT-1080-NT fibrosarcoma cells | HT-1080-NT fibrosarcoma viability, CellTiter-Glo ATP luminescence, 48 h | Potency, µM (titrated, usually from 46.1 µM), inactives show top-dose activity, negative = less viability, hits mostly cytotoxic | 360,000 tested, 1.6% active | AID 686970;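 also: NT is the 2HG producing partner of a matched IDH1 knockdown line; potency is read from the fitted curve at half-maximal effect; 0% = DMSO-treated cells and -100% = media-only wells without cells; nearly all actives have a fitted effect of over 55% in size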
#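 Luminescent CellTiter-Glo readout after 48 hours of compound exposure at 37 degrees C defined viability of HT-1080-NT cells. Activity was normalized to DMSO wells and cell-free media wells; concentration-response curves were fitted and assigned curve classes.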
# TDP1 cell noCPT – qHTS for Inhibitors of human tyrosyl-DNA phosphodiesterase 1 (TDP1): qHTS in cells in absence of CPT | 420,000 tested, 15% active | DT40 Tdp1-/- hTDP1 cells, no CPT, ATP luminescence, 48 h | Potency, µM (series often up to 46.2 µM), inactives show top-dose activity change, negative = growth inhibition, actives largely listed as inhibitors; also: potency is read from the fitted curve at half-maximal effect; nearly all actives have a fitted effect of over 55% in size
#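 Stably hTDP1-transfected Tdp1-null chicken DT40 cells were treated with library compounds minus camptothecin and grown for at least 48 hr at 37 °C, after which cellular ATP was quantified by luminescence.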
# DT40 TDP1 CPT – DT40-hTDP1 cell growth loss with CPT. 420,000 tested, 12% active. Potency, µM (titrated, usually from 46.2 µM), without a hit: at the top dose activity change, negative = growth inhibition, most hits filed as inhibitors. chicken DT40 Tdp1-/-;hTDP1 cells + 20 nM CPT, ATP luminescence, 48 h; also: potency is read from the fitted curve at half-maximal effect; nearly all actives have a fitted effect of over 55% in size
#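 Cell growth measured by CellTiter-Glo luminescence after a minimum 48 h, 37 C compound exposure with 20 nM CPT in Tdp1-knockout DT40 cells stably expressing hTDP1, seeded 400/well; qHTS titration format.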
# Starred values were filed as active, the others as inactive; ? = inconclusive; . = not tested or not shown; [ ] = dose if it differs, or a comment. Sampled rows, rich in hits. Any-hit rate of the full collection: about 19%. Unless noted, calls follow the shape of the dose curve; as a rule, active = well fitted curve in the direction sought with a large enough effect; inconclusive = small, poorly fitted or top-dose-only effect, or another doubt; inactive = no such curve, though single readings can be large; an effect the other way counts as inactive or inconclusive. Unless noted, % is scaled to controls: 0 for no effect and ±100 for the full control effect.
SMILES,HT1080 IDH1KD tx,IL1B secr inh,ELG1 repair inh,HT1080-NT tox,TDP1 cell noCPT,DT40 TDP1 CPT
COc1ccc(S(=O)(=O)NCc2ccc(C(=O)N3CCN(Cc4ccccc4)CC3)cc2)cc1,-15%,-26,?,-2%,-25%,?
CC(C)OC(=O)CSc1nc2ccccc2s1,13%,6,?,10%,-22%,13%
O=C(Nc1ccc(Cc2ccncc2)cc1)C1CCC(N2C(=O)C3CCCCC3C2=O)CC1 (centres undefined),-14%,-13,?,-7%,?,?
Oc1c(Cl)cc(Cl)c2cccnc12,21µM*,126,2.3µM*,?,8.2µM*,18µM*
CCc1ccc(C(=O)c2cn(Cc3ccccc3)c3cc(OC)c(OC)cc3c2=O)cc1,.,.,.,.,16µM*,16µM*
COc1ccccc1CCc1nc2ccccc2n1C1CCN(C(=O)c2cn3ccsc3n2)CC1,.,.,.,.,-8%,9%[9.04 µM]
CN(C1=C(N2CCCCC2)C(=O)c2ccccc2C1=O)c1ccccc1,?,-82*,-12%,?,21µM*,15µM*
O=C(CNCc1ccccc1Cl)Nc1cc(S(=O)(=O)N2CCOCC2)ccc1Cl,-16%,-11,?,-1%,?,-25%
Cc1cc(Cl)ccc1C(O)c1ncc(-c2ccc(C(F)(F)F)cc2)[nH]1 (centres undefined),?,0,.,?,?,?
CCCN1C(=O)C(O)(C2COC(C)(C)CC2=O)c2ccccc21 (centres undefined),?,11,-13%,10%,13µM*,3.7µM*
CC1CCN(C(=O)c2cc3nc(-c4ccccc4)cc(-c4ccccc4)n3n2)CC1,1%,-55*,?,-5%,29µM*,16µM*
Cc1oc2ncnc(N3CCCCC3)c2c1C(=O)Nc1cccc(Cl)c1C,.,.,.,.,15µM*,16µM*
CN(c1nc(-c2ccc(Br)cc2)cs1)C1CCS(=O)(=O)C1 (centres undefined),2%,-77*,18%,-1%,?,?
COC(=O)c1ccc2c(=O)n(CCN3CCOCC3)c(SCC(=O)NCc3ccccc3)nc2c1,11%,-1,19%,5%,-29%,3%
Cc1cc2n(n1)CCCN2C(=O)Nc1ccc(C)c(Cl)c1,.,.,.,.,-21%,-3%
CCOC(=O)c1c(C)n(C)c2ccc(OCC(O)CN3C(=O)c4ccccc4S3(=O)=O)cc12 (centres undefined),?,-15,?,0%,16µM*,16µM*
CCCOc1ccccc1-c1nc(SCC(=O)c2ccccc2)n[nH]1,.,.,.,.,18µM*,16µM*
COc1ccc(-c2ccc(C(=O)Nc3cccc(N(C)C)c3)c3occc23)c(C)c1,-12%,0,.,-1%,?,?
Cc1ccc(CNC(=O)CNC(=O)c2c(C)nn(C)c2Cl)cc1,-1%,44,-1%,?,7%,2%
CC(=O)N1CCN(c2ccc(C(N)=O)cc2[N+](=O)[O-])CC1,-3%,46,4%,-3%,-1%,-10%
COc1cc(/C=C2\C(=O)N(C)C(=S)N2C)ccc1O,0%,0,?,0%,-23%,-20%
CSCCC(C(=O)Nc1c(C)cccc1C)n1c(COc2ccc(C)cc2)nc2ccccc21 (centres undefined),?,-58*,.,-29%,9.2µM*,12µM*
N#Cc1c(N2CCN(C(=O)c3ccccc3Cl)CC2)nc(-c2ccccc2)c2c1CCCC2,-5%,-58*,-14%,-2%,-17%,-24%
O=C(CSc1nnc(-c2ccccc2)c(-c2ccccc2)n1)NCC1CCCO1 (centres undefined),9%,-29,-10%,13%,?,-6%
Cc1ccc(S(=O)(=O)N2CCCC2)cc1C(=O)NCc1ccccc1CN1CCCC1,5%,-13,1%,-5%,-28%,-3%
SMILES,HT1080 IDH1KD tx,IL1B secr inh,ELG1 repair inh,HT1080-NT tox,TDP1 cell noCPT,DT40 TDP1 CPT
CCN(CC)c1ccc2cc(-c3nc4ccccc4n3C)c(=O)oc2c1,?,33,?,?,1.2µM*,0.65µM*
CCCc1[nH]nc2c1C(c1ccc(OC)c(CSC3=NCCS3)c1)C(C#N)=C(N)O2 (centres undefined),?,-3,4%,-22%,21µM*,?
CC1(C)C(CSc2nc3ccccc3[nH]2)C1(Cl)Cl (centres undefined),?,?,2%,-29%,?,23µM*
CCC(=O)N1CCc2cc(S(=O)(=O)NCCC(=O)Nc3cc(C)cc(C)c3)ccc21,8%,-15,-23%,9%,-12%,-20%
Cc1nc(SCCc2nc3ccccc3[nH]2)c2oc3ccccc3c2n1,.,.,15%,.,.,.
COc1cc([N+](=O)[O-])ccc1NC(=O)CN(C)C,15%,-11,4%,0%,-16%,3%
Cc1cccc(-n2ccnc2CN2CCC(CO)(Cc3ccccc3)CC2)c1,7%,-1,-11%,4%,-8%,3%
COc1coc(C(O)C[N+](=O)[O-])cc1=O (centres undefined),1%,26,9%,-2%,?,29µM*
CCCCc1c(-c2ccccc2OC)ncn1C1CCCC1,?,-18,.,?,10µM*,18µM*
C=CCN(Cc1ccc(OC)c(OC)c1)C(=O)c1cc2cc(F)ccc2[nH]1,?,5,-22%,?,?,13µM*
COc1ccc(-c2noc(-c3ccc(NC4CCCC4)c([N+](=O)[O-])c3)n2)cc1OC,.,.,.,.,-5%,1%
Clc1ccccc1CSc1nc2ccncc2[nH]1,-17%,8,?,-22%,23µM*,?
COc1ccc2c(c1)c[n+](C)c1c3cc(OC)c(OC)cc3ccc21,10µM*,?,.,9.2µM*,1.2µM*,1.2µM*
O=C(COC(=O)c1ccc[n+]([O-])c1)Nc1ccc(Cl)cc1[N+](=O)[O-],1%,8,12%,-2%,-19%,-3%
Cc1ccc2cc(C#N)c(NCCNC(=S)NCCCN(C)C)nc2c1C,?,?,?,21µM*,26µM*,?
Oc1c(C(c2ccc(Cl)cc2)N2CCOCC2)sc2nc(-c3ccco3)nn12 (centres undefined),.,.,.,.,-18%,-8%
CCCCCNC(=O)C(c1ccnc2ccccc12)n1c(=O)c(-c2cc3ccccc3[nH]2)nc2ccccc21 (centres undefined),-22%,-12,.,-26%,?,?
CC(=O)Nc1ccc(S(=O)(=O)NCc2nc(-c3ccc(C)cc3)no2)cc1,0%,-7,-7%,6%,?,-14%
Cc1cccc(Oc2ccc(Cl)cc2N)c1,-17%,-19,22%,-14%,?,-30%

# Screening results from PubChem BioAssay.
